Assay outcomes (PubChem)
Hits are enriched below; roughly 4.7% of the tested compounds scored in any of these assays.
LMP1 NFkB inh – reduces LMP1-driven NF-kappaB luciferase signal; LMP1-induced NF-kappaB luciferase reporter cells, luminescence; inhibition, % at 12.5 µM; 350,000 tested, 0.69% active; AID 504558; in the data active = inhibition above about 41%; inconclusive = no clear call, values can overlap the other calls
HSF1 activator – increases HSF-1 driven luciferase reporter signal; NIH3T3-HGL HSF-1 luciferase reporter, MG132, 8 h; 100% = twice DMSO control signal; 300,000 tested, 1.7% active; activation, % at 9 µM;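 active = mean replicate activation of at least 50% with a set share of replicates each reaching 50%; inconclusive = only one of those two conditions met; inactive = mean below 50% and too few replicates reaching it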
TROY NFkB inh – TROY signaling inhibition. Q293 LMP1-TROYcd NF-kB luciferase reporter, 4 h. inhibition, % at 10 µM. 360,000 tested, 0.98% active. AID 1347056;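 active = compounds whose plate-normalised and pattern-corrected inhibition of the luciferase reporter signal at the single screening dose is 50% or more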
HSF1 inhib – HSF1 inhibition. NIH3T3-HGL HSE-luciferase, MG132-induced, luminescence 8 h; active compounds read low. 300,000 tested, 0.77% active. activity change, negative = inhibition, % at 7.5 µM (by protocol);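 active = more than half of replicate wells show activity change below -50%, luminescence cut by over half; inconclusive = some wells, but at most half, below -50%; inactive = no replicate well below -50%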;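 also: luciferase reports HSF-1 transcriptional activity via heat shock element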
HSP90 inh – blocks HSP90-mediated luciferase refolding in reticulocyte lysate. Rabbit reticulocyte lysate, luciferase refolding luminescence, 3 h. inhibition, % at 5.6 µM. 290,000 tested, 0.91% active. AID 1789;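 active = inhibition above the screen-wide mean plus 3 SD, computed separately per campaign, cut at about 16% in these data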;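 also: inhibitors lower the luminescence because luciferase stays unfolded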
TWEAK-Fn14 inh – blocks TWEAK-Fn14 interaction in a reporter cell assay; TWEAK-stimulated Fn14 reporter cells, luciferase luminescence, 8 h; inhibition, % at 10 µM; 360,000 tested, 2% active; AID 1159606; in the data active = inhibition above about 50%
Of the large screens only hits and unclear results are named; the others gave an inactive call.

COc1ccc(NC(=O)CN(C)C(=O)c2ccc(C)c(S(=O)(=O)N3CCCCC3)c2)cc1	none (no result: HSF1 activator, HSF1 inhib, HSP90 inh)
Cc1ccc(NC(=O)N2CCc3ccccc32)cc1	HSF1 activator 62.8, TWEAK-Fn14 inh 65.3
CNC(=O)C1=NCCCc2cc(OC)c(OC)cc21	LMP1 NFkB inh 64
CC(C)C(=O)NC(c1ccc(Cl)cc1Cl)c1ccc2cccnc2c1O (stereo not given)	LMP1 NFkB inh inconclusive, TWEAK-Fn14 inh 102.5
Oc1c(C(Nc2ccccn2)c2ccccn2)ccc2cccnc12 (stereo not given)	none
CC1=Nc2ccc(C)c3nc(C)cc(c23)N1c1ccc(C)cc1	HSF1 inhib -53
Oc1cccnc1Sc1cccc(C(F)(F)F)c1	HSF1 activator 86 (no result: HSP90 inh)
CCOC(=O)c1c(NC(=O)CC)sc(C(=O)N2CCCCC2)c1C	none (no result: HSF1 activator, HSF1 inhib)
O=C(/C=C/c1ccccc1)NC(=S)Nc1ccc(CN2CCOCC2)cc1	HSF1 activator 73
O=[N+]([O-])c1ccc(CSc2nc3ccccc3o2)cc1	HSF1 activator 117
COc1ccc(-c2ncncc2-c2ccc(Cl)cc2)c(O)c1	none
C=C(C)Cn1c(C)cc(C)c(S(=O)(=O)c2ccc(C)cc2)c1=O	none
CC(C)(C)c1ccc(CSc2nnc(-c3ccccn3)n2Cc2ccco2)cc1	none
CCOC(=O)Cc1ccc(Nc2nc3cc(-c4sccc4C)sc3c(=O)n2C)cc1	none (no result: LMP1 NFkB inh, HSF1 activator, HSF1 inhib, HSP90 inh)
O=C(NCC1CCOCC1)c1ccc2nc(Cc3cccc(Cl)c3)oc2c1	HSF1 activator 54
Cc1cc(NC(c2ccc(Cl)cc2)c2ccc3cccnc3c2O)no1 (stereo not given)	LMP1 NFkB inh 70, HSF1 activator inconclusive
CCC(=O)NC(c1ccc(C)cc1)c1ccc2cccnc2c1O (stereo not given)	LMP1 NFkB inh inconclusive
Cc1ccc(N=Nc2ccc(O)cc2)c(Br)c1	HSF1 activator 61
Cc1ccc(C(=O)n2c(=S)nc3ccccn32)cc1	none (no result: LMP1 NFkB inh, TROY NFkB inh, TWEAK-Fn14 inh)
COc1ccc(Br)cc1C(=O)Nc1ccc(Cc2ccncc2)cc1	none
CSc1ncc(Cl)c(C(=O)Nc2nnc(SC)s2)n1	none
COc1ccc2occ(C(=O)c3cccs3)c2c1	HSF1 activator 78
COc1cccc(C(C)(O)c2nc(-c3cccc(C#N)c3)cs2)c1 (stereo not given)	TWEAK-Fn14 inh 51.7 (no result: LMP1 NFkB inh, HSF1 activator, HSF1 inhib, HSP90 inh)
CNC(=O)c1cc2c(ccc3ccccc32)o1	HSF1 activator 58
CCN(CC)c1ccc([N+](=O)[O-])cc1C(=O)N1CCOCC1	HSF1 activator 55
COc1ccccc1C(O)c1ncc(-c2ccccc2C)[nH]1 (stereo not given)	none (no result: LMP1 NFkB inh, HSF1 activator, HSF1 inhib, HSP90 inh)
O=C(NCCC1CCCCN1S(=O)(=O)c1ccccc1)C(=O)Nc1ccccc1F (stereo not given)	none (no result: HSP90 inh)
COc1cccc(NC(=O)N(C)C[C@@H]2OCc3cn(nn3)CCCC(=O)N([C@H](C)CO)C[C@H]2C)c1	none (no result: HSF1 activator, HSF1 inhib, HSP90 inh)
COc1cccc(C2C(C(=O)Nc3nc4ccccc4s3)=C(C)NC3=C2C(=O)CC(C)(C)C3)c1OC (stereo not given)	none (no result: TROY NFkB inh)
CC(N)c1csc(Nc2ncccn2)n1 (stereo not given)	none (no result: LMP1 NFkB inh, HSF1 activator, HSF1 inhib, HSP90 inh)
CC1=C(C(=O)N(C(C)C)C(C)C)CC(CC(=O)NC2CC2)C(=O)N1CCCN1CCCC1=O (stereo not given)	TROY NFkB inh 75.1 (no result: LMP1 NFkB inh, HSF1 activator, HSF1 inhib, HSP90 inh)
CCOC(=O)c1cn2nc(Oc3ccc(C)cc3)ccc2n1	none
COc1cc(C(O)c2nc(-c3cccc(NC(C)=O)c3)cs2)ccc1F (stereo not given)	none (no result: LMP1 NFkB inh, HSF1 activator, HSF1 inhib, HSP90 inh)
CC(C)c1ccc(C2NC(=O)c3ccccc3O2)cc1 (stereo not given)	HSF1 activator 71
CCOc1cc(N2CCOCC2)c(OCC)cc1NC(=O)c1cccc(N(C)C)c1	HSF1 inhib -51.3
Cc1ccc(OCCn2c(C)c(/C=N/n3cnnc3)c3ccccc32)cc1	none
COC(=O)N(C)C[C@@H]1OCc2cnnn2CCCC(=O)N([C@@H](C)CO)C[C@H]1C	none (no result: HSF1 activator, HSF1 inhib, HSP90 inh)
CCc1ccc(/C=C/c2c([N+](=O)[O-])c(=O)n(C)c(=O)n2C)cc1	TWEAK-Fn14 inh 65
Cc1cccc2c1cnn2C(=O)Nc1ccccc1Br	none
C=CCn1c(SCc2ccc3nonc3c2)nnc1-c1cccs1	LMP1 NFkB inh 71
CCCCC(=O)NC(c1ccc(Cl)cc1Cl)c1ccc2cccnc2c1O (stereo not given)	LMP1 NFkB inh 68.7
C=C1/C(=C\C=C2/CCC[C@]3(C)[C@@H]([C@H](C)CCCC(C)(C)O)CC[C@@H]23)C[C@@H](O)C[C@@H]1O	HSP90 inh 26 (no result: LMP1 NFkB inh, TROY NFkB inh, TWEAK-Fn14 inh)
